Results filed as inconclusive are left out. Active and inactive are the calls of the source. The call rests on the fitted dose curve; in most records, active means well fitted inhibition curve with a large enough effect; inconclusive means small, poorly fitted or top-dose-only effect; inactive means no such curve, though single readings can be large or run the other way.
Biological target: Retinaldehyde dehydrogenase 3 (Homo sapiens) (UniProt P47895)
Assay: qHTS for Inhibitors of the Aldehyde Dehydrogenase Family (ALDH1A3) Primary screen (AID 2061315);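 further: plate controls were DMSO vehicle for no effect and reference inhibitor for full effect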
Conditions: ALDH inhibition qHTS; series mostly up to 56 µM; activity change, negative = inhibition: at the top concentration

Structure (SMILES)	activity change, negative = inhibition
COc1c(C)c(OCC(O)C(C)(C)O)cc2c1CNC2=O (stereo not drawn)	6.62% (inactive)
CC1(C)CC[C@]2(C(=O)O[C@@H]3O[C@H](CO)[C@@H](O)[C@H](O)[C@H]3O)CC[C@]3(C)C(=CCC4[C@@]5(C)CC[C@H](O[C@@H]6O[C@H](C(=O)O)[C@@H](O[C@@H]7O[C@H](CO)[C@@H](O)[C@H](O)[C@H]7O)[C@H](O)[C@H]6O[C@@H]6O[C@H](CO)[C@@H](O)[C@H](O)[C@H]6O)C(C)(C)C5CC[C@]43C)C2C1 (stereo partly drawn)	-9.94% [at 16.9 µM] (inactive)
CC(C)n1cnc2c(-c3cnc(N)nc3)nc(N3CCOCC3)nc21	-13.8% [at 28 µM] (inactive)
C=CC(=O)N1CCCC(n2nc(-c3ccc(Oc4ccccc4)cc3)c3c(N)ncnc32)C1 (stereo not drawn)	17.6% (inactive)
CC(NC(=O)[C@H](Cc1ccccc1)NC(=O)OCc1ccccc1)C(=O)CF (stereo partly drawn)	10.3% (inactive)
COC1(CC(C)C)NC(=O)C(O)(Cc2ccccc2)NC1=O (stereo not drawn)	6.71% (inactive)
CC(=O)OC1C(c2ccccc2)CCC(c2ccccc2)C1OC(C)=O (stereo not drawn)	4% (inactive)
COc1cc2c(cc1OC)CN(C(=O)[C@@H](NCc1ccncc1)C(C)(C)C)CC2	-22.9% (inactive)
COc1cc(/C=C/C(=O)O)ccc1O[C@@H]1O[C@H](CO)[C@@H](O)[C@H](O)[C@H]1O[C@@H]1OC[C@](O)(CO)[C@H]1O	-5.34% [at 28 µM] (inactive)
Cc1cccc(N2CCN(C(=O)c3cc(S(=O)(=O)N(C)C)ccc3N3CCCC3)CC2)c1C	-6.61% (inactive)
Nc1nonc1C(=Nc1ccc(F)c(Cl)c1)NO	5.15% (inactive)
Cc1coc2c1CC1OC1(C)CCC1OC1(C)C2 (stereo not drawn)	4.84% (inactive)
C=C1CC[C@@H]2[C@](C)(CO)[C@H](O)CC[C@@]2(C)[C@@H]1C/C=C1/C(=O)OCC1OC(=O)/C(=C/CO)C(O)C[C@@H]1C(=C)CC[C@@H]2[C@](C)(CO)[C@H](O)CC[C@]21C (stereo partly drawn)	-7.37% [at 16.9 µM] (inactive)
CCCC(=O)C1(c2ccccc2)CCN(C(=O)[C@@H](Cc2ccc(OC)cc2)NC(=O)[C@@H](N)Cc2cncn2C)CC1	16.6% (inactive)
COc1cc(CCC2=NN=C(NC(=O)c3ccc(N4C[C@@H](C)N[C@@H](C)C4)cc3)C2)cc(OC)c1	53.7% (inactive)
COc1ccc2c3c1O[C@H]1C[C@@H](O)C=C[C@@]31CCN(C)C2	-13% (inactive)
O=C(COc1cccc2c(=O)[nH]ccc12)c1ccccc1	11.1% (inactive)
CCC(CC)Nc1nc(C)c(-c2ccc(OC(F)(F)F)cc2OC)nc1OC	-10.8% (inactive)
CC1CCC23COC(=O)C2=CC(O)CC3C1(C)CCc1ccoc1 (stereo not drawn)	3.33% (inactive)
CC(=O)OCC1=C[C@@H]2OC(=O)C3=CO[C@@H](O[C@@H]4O[C@H](CO)[C@@H](O)[C@H](O)[C@H]4O)[C@H]1[C@@H]32	13% [at 28 µM] (inactive)
C=C1C(OC(=O)/C(C)=C\C)[C@@]23CCC4[C@@](C)(CCC[C@@]4(C)C(=O)O)C2CC[C@H]1C3OC(C)=O (stereo partly drawn)	7.82% [at 28 µM] (inactive)
CC1CCC2C(C)(C)[C@H](O)CC[C@]2(C)C12Cc1c(O)cc3c(c1O2)CN(C(CCC(=O)O)C(=O)O)C3=O (stereo partly drawn)	8.03% [at 28 µM] (inactive)
CCC/C=C1\OC(=O)C2=C1CCC(O)C2O (stereo not drawn)	-6.03% (inactive)
C=C(C)C1CCC(C)C12CC(O)C1(C)OC1C2OC(=O)C(N)CCC(=O)O (stereo not drawn)	17.7% (inactive)
CC(=O)OC/C(=C/C(=O)O)CC[C@@H]1C(C)=CC(=O)[C@@H]2C(C)(C)CCC[C@@]12C	-7.12% (inactive)
C=CC(C)(C)c1[nH]c2cc3c(cc2c1CC1NC(=O)C2CCCN2C1=O)C=CC(C)(C)O3 (stereo not drawn)	-16% [at 28 µM] (inactive)
C=C[C@@](C)(CCC=C(C)C)O[C@@H]1O[C@H](CO[C@@H]2OC[C@H](O)[C@H](O)[C@H]2O)[C@@H](O)[C@H](O)[C@H]1O	-3.46% [at 28 µM] (inactive)
C=CC1C(O[C@@H]2O[C@H](CO)[C@@H](O)[C@H](O)[C@H]2O)OC=C(C(=O)OC)C1CC(=O)O (stereo partly drawn)	-17.6% [at 28 µM] (inactive)

Source: PubChem BioAssay (NCATS)
